The whole screen tested about 310,000 compounds, of which about 14,000 (4.5%) showed an effect of 50% or more. The effect is printed as a negative number. The sample holds strong results, similar compounds and a random draw of the others, so the mix is not that of the screen.
Molecular target: human ether-à-go-go-related gene (hERG) potassium channel (human, UniProt Q12809)
Test: primary screen, population patch clamp on CHO cells stably expressing hERG; higher = less effect of the substance
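Also: peak tail current of the secondary pulse compared with the same well before compound.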

Chain of human ether-à-go-go-related gene (hERG) potassium channel (Q12809 whole entry, looked up): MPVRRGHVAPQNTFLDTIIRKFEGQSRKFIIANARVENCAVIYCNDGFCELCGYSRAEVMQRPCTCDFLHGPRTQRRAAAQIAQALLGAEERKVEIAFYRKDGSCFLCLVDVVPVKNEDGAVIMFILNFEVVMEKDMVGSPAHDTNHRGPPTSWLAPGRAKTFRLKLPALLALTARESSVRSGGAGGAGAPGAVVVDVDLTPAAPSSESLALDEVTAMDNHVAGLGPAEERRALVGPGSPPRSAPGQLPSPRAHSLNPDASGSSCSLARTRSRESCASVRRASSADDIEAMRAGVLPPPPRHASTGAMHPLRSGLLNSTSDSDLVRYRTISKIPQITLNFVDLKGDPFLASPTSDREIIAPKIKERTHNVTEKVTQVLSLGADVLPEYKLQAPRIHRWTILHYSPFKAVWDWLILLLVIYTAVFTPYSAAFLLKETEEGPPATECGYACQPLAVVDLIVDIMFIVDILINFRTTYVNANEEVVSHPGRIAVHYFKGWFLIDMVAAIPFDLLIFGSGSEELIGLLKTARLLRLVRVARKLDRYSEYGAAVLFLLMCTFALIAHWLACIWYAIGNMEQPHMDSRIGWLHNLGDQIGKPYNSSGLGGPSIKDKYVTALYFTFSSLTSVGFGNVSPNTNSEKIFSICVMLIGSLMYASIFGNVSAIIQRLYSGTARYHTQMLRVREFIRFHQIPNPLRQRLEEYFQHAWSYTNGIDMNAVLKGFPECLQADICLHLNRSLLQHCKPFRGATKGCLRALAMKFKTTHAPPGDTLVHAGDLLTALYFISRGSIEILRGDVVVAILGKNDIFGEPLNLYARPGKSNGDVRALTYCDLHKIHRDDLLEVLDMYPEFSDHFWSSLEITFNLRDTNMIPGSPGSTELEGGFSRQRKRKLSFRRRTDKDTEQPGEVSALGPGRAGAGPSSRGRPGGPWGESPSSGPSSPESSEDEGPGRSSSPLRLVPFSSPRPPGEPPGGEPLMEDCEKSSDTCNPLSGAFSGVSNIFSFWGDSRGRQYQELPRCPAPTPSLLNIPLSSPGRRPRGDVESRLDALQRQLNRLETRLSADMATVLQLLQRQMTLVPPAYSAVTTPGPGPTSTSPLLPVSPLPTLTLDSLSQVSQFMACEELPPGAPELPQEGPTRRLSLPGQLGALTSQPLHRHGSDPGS

Row | Structure (SMILES) | hERG current change (%, negative = inhibition) at 10uM
1 | COc1ccc(N2CCN(C3CCCN(Cc4cccc(C(C)=O)c4)C3)CC2)cc1 (stereo not drawn) | -30.2%
2 | Cn1cc(CC(=O)NC2CCCCC2)c2ccccc21 | 21.3%
3 | CCOc1ccc(/C=N/NC(=O)CN2CCCCC2)cc1OCC | 11%
4 | COCCCN(C(=O)c1ccco1)c1nc(-c2ccc(OC)cc2)cs1 | 1.81%
5 | CC(=O)c1cccc(N(C(=O)CNC(=O)c2ccco2)C(C(=O)NC2CCCC2)c2ccc(C)o2)c1 (stereo not drawn) | 6.93%
6 | COc1ccc(N2CCN(CCCn3c(=S)[nH]c4ccccc4c3=O)CC2)cc1 | -36.7%
7 | O=C(CSc1ccccn1)N1CCN(c2ccccc2)CC1 | 7.55%
8 | Cc1ccc2c(c1)C1CN(C)CCC1N2S(=O)(=O)c1ccccc1 (stereo not drawn) | -32.4%
9 | CCc1ccc2[nH]c(=O)c(C(c3nnnn3CC3CCCO3)N3CCCc4ccccc43)cc2c1 (stereo not drawn) | 19.8%
10 | CC(C)CC(=O)Nc1ccccc1Oc1ccccc1 | -2.96%
11 | C=CCN(C(=O)CCC(=O)O)C1CC(=O)N(c2ccc(OCCC)cc2)C1=O (stereo not drawn) | 0.711%
12 | COc1cc(/C=C/C(=O)OCC(=O)NCC(=O)Nc2cccc(C)c2C)ccc1OC(F)F | -25.7%
13 | CC12CCC(=O)N1C(C(=O)OCC(=O)Nc1cccc(S(=O)(=O)N3CCCCCC3)c1)CS2 (stereo not drawn) | -86.8%
14 | O=S(=O)(c1ccccc1)c1nc(-c2ccc(F)cc2)oc1NCC1CCCO1 (stereo not drawn) | -34.6%
15 | O=[N+]([O-])c1ccccc1C1Nc2cccc3cccc(c23)N1 | 11.8%
16 | CN=C1S/C(=C\c2cn(CC(=O)OC)c3ccccc23)C(=O)N1C | 7.11%
17 | CCO[C@H]1OC(C(=O)NCc2ccccc2)=C[C@@H](c2ccccc2)[C@@H]1CCCO | -19.6%
18 | CCn1ccnc1CN(C)Cc1nc(CCC(C)C)no1 | 4.23%
19 | Cc1ccc(OCCn2c(=O)n(C)c3ccccc32)cc1 | -1.88%
20 | c1ccc(CCCCNCC2COc3ccccc3O2)cc1 (stereo not drawn) | -28.5%
21 | COC(=O)c1c(C)c2c(C)cc3ccccn3c-2c1C(=O)OC | -4.02%

Row | Structure (SMILES) | hERG current change (%, negative = inhibition) at 10uM
22 | O=C(N1CCOCC1)N1CCC(n2nnc3cc(F)ccc32)CC1 | -7.65%
23 | O=C(c1cccs1)N(CC1CCCO1)c1nc(-c2ccccc2)cs1 (stereo not drawn) | 2.57%
24 | N#Cc1ccc(C(=O)OCCc2cc3ccccc3c(=O)o2)cc1 | -29%
25 | CCOc1cccc2sc(N(CCCN(C)C)C(=O)c3ccc(S(=O)(=O)N4CCCCCC4)cc3)nc12.Cl | 7.67%
26 | CC(C)CN(CCCNC(=O)CN1C(=O)COc2ccc(S(=O)(=O)N3CCOCC3)cc21)CC(C)C | 6.18%
27 | CCOC(=O)N1CCC(N2C(=O)c3ccccc3C2Nc2ccc(S(=O)(=O)N3CCCCC3)cc2)CC1 (stereo not drawn) | -58%
28 | CC1(C)CC(=O)c2sc(NC(=O)c3ccccc3)nc2C1 | 2.82%
29 | CCN(CC)CCN(C(=O)c1ccc(C(=O)c2ccccc2)cc1)c1nc2ccc(OC)cc2s1.Cl | -45.9%
30 | COc1ccc(C(=O)COC(=O)CCn2nnc(-c3cccs3)n2)cc1 | 10.6%
31 | COc1cc(C(CCN2CCN(c3ccccc3)CC2)c2c(OC)cc(OC)c3c(C)cc(=O)oc23)cc(OC)c1OC (stereo not drawn) | -6.01%
32 | CCOC(=O)C1(CCCc2ccccc2)CCN(C(=O)CCC2=NNC(=O)CC2)CC1 | 11.8%
33 | Cc1ccc(-c2ccc(=O)n(CC(=O)NCCN3CCCCC3C)n2)cc1 (stereo not drawn) | 0.96%
34 | CCNc1ccc(C(=O)O)cc1N | 9.77%
35 | CCN(CC)CCCN=Cc1c(O)n(Cc2ccccc2)c(=O)c2ccccc12 | -76.7%
36 | O=C(Nc1ncccn1)c1ccc([N+](=O)[O-])cc1[N+](=O)[O-] | -7.61%
37 | C/C(=N\NC(=O)Cn1nc(C)c([N+](=O)[O-])c1C)c1ccco1 | 26%
38 | CCN(CC(=O)NCc1cccs1)C(=O)c1ccc(NS(=O)(=O)c2cccc([N+](=O)[O-])c2)cc1 | -19.7%
39 | Cc1cccc(C)c1NC(=O)CN(C)CC(=O)N(C)CC(=O)Nc1ccccc1Br | 14%
40 | CC(C)OP(=O)(c1ccccc1)c1ccccc1 | -3.71%
41 | COCCCNC(=O)CN1C(=O)/C(=C\c2ccc(C)cc2)Sc2ccccc21 | -15.8%
42 | O=C(Nc1ccc(Cc2ccncc2)cc1)c1cc(F)c(F)cc1Cl | -71.2%
